# Source: PubChem BioAssay AID1032 (The Scripps Research Institute Molecular Screening Center, 2008)
# In all, about 200,000 compounds went through this assay and about 670 (0.34%) were called active. No stated cut-off is given here; in the data, active means activation above about 22%; inactive means the rest. Only a selection was taken, and actives are over-represented in it overall.
# Target: Peroxisome proliferator-activated receptor gamma (Homo sapiens) (UniProt P37231)
# Test: agonists of PPARg-SRC-2 recruitment, primary screen, biochemical, HTS (AID 1032);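 further: 0% = vehicle and 100% = reference agonist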
# Conditions: PPARgamma LBD-SRC-2 recruitment, at 8 µM, active compounds read high
# Chain of Peroxisome proliferator-activated receptor gamma (Homo sapiens) (P37231 whole entry, looked up): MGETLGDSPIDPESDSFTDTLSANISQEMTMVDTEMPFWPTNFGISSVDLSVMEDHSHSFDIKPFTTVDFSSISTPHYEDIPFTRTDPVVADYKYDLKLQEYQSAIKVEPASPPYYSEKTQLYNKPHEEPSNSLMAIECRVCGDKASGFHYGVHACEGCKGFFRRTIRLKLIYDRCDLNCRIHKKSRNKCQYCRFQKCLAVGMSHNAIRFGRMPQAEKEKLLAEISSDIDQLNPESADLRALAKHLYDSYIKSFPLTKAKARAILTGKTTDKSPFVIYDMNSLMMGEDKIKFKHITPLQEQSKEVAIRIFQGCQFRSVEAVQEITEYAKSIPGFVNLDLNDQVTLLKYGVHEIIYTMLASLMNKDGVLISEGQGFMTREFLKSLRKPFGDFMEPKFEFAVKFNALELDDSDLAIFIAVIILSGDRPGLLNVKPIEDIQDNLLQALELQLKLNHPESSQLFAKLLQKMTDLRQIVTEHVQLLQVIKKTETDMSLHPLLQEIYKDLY
row,SMILES,activation
1,Cc1ccc2nc(-c3cccc(Br)c3)cc(C(=O)Nn3cnnc3)c2c1,-0.43% (inactive)
2,C=CCNC(=O)CSc1nc2sc(C)c(C)c2c(=O)[nH]1,6.77% (inactive)
3,CC(C(=O)N=Nc1c(O)n(C)c2ccc(Br)cc12)n1cnc2ccccc2c1=O (stereo not given),2.86% (inactive)
4,Cn1c(CO)cnc1SCc1ccccc1,5.35% (inactive)
5,Cc1scc(C(=O)NNC(=S)NCc2ccccc2)c1C,-7.7% (inactive)
6,Cc1cccc(NC(=O)Cn2c(=O)n(Cc3ccccc3)c(=O)c3c(C)c(C)sc32)c1,3.34% (inactive)
7,O=C1CN(C(=O)CN2C(=O)NC3(CCCCC3)C2=O)c2ccccc2N1,-3.02% (inactive)
8,Cc1cccc(C(=O)OCC(=O)NCC(C)C)c1O,1.94% (inactive)
9,O=C(Oc1ccccc1)Oc1ccc2c(c1)oc(=O)c1ccccc12,48.7% (active)
10,COc1ccc(NC(=O)CN(C)CC(=O)Nc2cccc(C(F)(F)F)c2)cc1,-2.86% (inactive)
11,O=C(Oc1cccc(O)c1)C1CCCCC1,1.13% (inactive)
12,COc1ccc2c(Cl)c(-c3nnco3)sc2c1,22.3% (active)
13,Cc1cc(C(=O)CC#N)c(C)n1-c1c(C)n(C)n(-c2ccccc2)c1=O,3.36% (inactive)
14,Oc1cccc2ccc(/C=C/c3ccc(Br)s3)nc12,-1.88% (inactive)
15,O=C(NCc1nnc(SCC(=O)N2CCC(Cc3ccccc3)CC2)o1)c1ccco1,0.71% (inactive)
16,COC(=O)Cn1c(=NC(=O)c2cc(OC)c(OC)c(OC)c2)sc2cc(OC)ccc21,-0.43% (inactive)
17,CC(=O)N/N=C(\C)c1ccc(Br)cc1Br,-4.44% (inactive)
18,COc1ccc(O[C@H]2C=C[C@@H](c3ccccc3)O[C@@H]2CO/N=C/C[C@@H]2C=C[C@H](OC(C)=O)[C@@H](COC(C)=O)O2)cc1,1.19% (inactive)
19,O=C(CN(C(=O)c1csnn1)c1cccc(F)c1)NCc1ccc(F)cc1,-2.69% (inactive)
20,Cc1cc(NC(=O)CSc2nnc(Nc3ccccc3F)s2)no1,0.38% (inactive)

row,SMILES,activation
1,COCCNC(=O)Cn1cc(C(=O)c2cccs2)c2ccccc21,-7.11% (inactive)
2,O=C(Cc1ccc(Br)cc1)N1CCN(c2ccccn2)CC1,4.3% (inactive)
3,c1ccc2sc(NN=C3CCCC3)nc2c1,-0.8% (inactive)
4,COc1cccc(/C=C2\SC(=N)N(c3ccc(F)cc3)C2=O)c1,3.36% (inactive)
5,CCCOc1ccc(C2C(C(=O)c3ccc(C)o3)=C(O)C(=O)N2CCCn2ccnc2)cc1 (stereo not given),22.1% (active)
6,Cc1cccc(OCc2ccc(C(=O)Nc3ccc(F)cc3)cc2)c1,-0.72% (inactive)
7,Cc1ccccc1-c1n[nH]c(=S)n1C,7.57% (inactive)
8,COc1cc2c(cc1OC)C(C(C)C)=NC(C)(C)C2,4.08% (inactive)
9,Cc1ccc(C(=O)COC(=O)CCN2C(=O)C3C4CC(C(Br)C4Br)C3C2=O)cc1 (stereo not given),3.47% (inactive)
10,CS(=O)(=O)N1CCc2cc(C(=O)Nc3ccccc3)ccc21,-4.48% (inactive)
11,CCOC(=O)/C=c1\s/c(=C\c2ccc(C#N)cc2)c(=O)n1CC(=O)Nc1cccc(C)c1C,2.46% (inactive)
12,Cc1n[nH]c(=S)n1/N=C/c1ccc(Br)o1,6.61% (inactive)
13,CCC(=O)OCCNc1nc(-c2ccccc2)nc2ccccc12,0.25% (inactive)
14,CC1=CC=CN2C1=NC(=O)CC2(C)C(=O)N(CC(=O)NC1CCCC1)c1ccccc1C (stereo not given),1.53% (inactive)
15,CCOC(=O)C1CCN(C(=O)Cn2cc(C#N)c3ccccc32)CC1,3.64% (inactive)
16,NC(=O)COc1ccc(C23CC4CC(CC(C4)C2)C3)cc1,13.6% (inactive)
17,CC(=O)c1ccc(S(=O)(=O)N2CCN(c3nc4c(C)c(C)ccc4cc3C#N)CC2)cc1,32% (active)
18,Cc1c(Cc2ccccc2)c(=O)oc2cc(OCC(N)=O)ccc12,4.43% (inactive)
19,COc1cccc(NCCC(=O)c2cccc([N+](=O)[O-])c2)c1,7.36% (inactive)
20,Cc1c(CN2CCC(CO)(CCOc3ccccc3)CC2)[nH]c2ccc(Cl)cc12,3.77% (inactive)

row,SMILES,activation
1,COc1cc2c(cc1O)C(SC)=NC(C)(C)C2,1.5% (inactive)
2,CCN(CCCNC(=O)CSc1cc(=O)n(C)c2cc(Cl)ccc12)Cc1ccccc1,26.1% (active)
3,O=C(/C=C/c1ccc(Cl)cc1Cl)NCc1ccco1,-0.42% (inactive)
4,Cn1c(=O)cc(SCC(=O)N2CCCC2)c2cc(Cl)ccc21,61.1% (active)
5,Cc1ccc(NC(=O)CCOc2ccccc2)cc1S(=O)(=O)Nc1ccccc1Cl,3.41% (inactive)
6,Cc1cccc2cc(CN(Cc3ccc4c(c3)OCO4)Cc3nnnn3C3CCCC3)c(=O)[nH]c12,27.4% (active)
7,O=C(Nc1ccc2cn[nH]c2c1)c1ccc(S(=O)(=O)N2CCOCC2)cc1,3.19% (inactive)
8,CCC(c1nnnn1C1CCCC1)N(Cc1cccs1)Cc1cc2cccc(C)c2[nH]c1=O (stereo not given),7.3% (inactive)
9,Oc1oc(-c2ccccc2Br)nc1/C=N/c1ccccn1,7.3% (inactive)
10,O=C(Nn1cnnc1)c1ccc([N+](=O)[O-])cc1,8.86% (inactive)
11,O=C(COC(=O)c1ccncc1)c1ccccc1,-2.8% (inactive)
12,CCN(CC)N=Nc1cccc(NC(C)=O)c1,6.74% (inactive)
13,O=C1OC(/C=C/c2ccccc2)=NC/1=C/c1ccco1,8.63% (inactive)
14,Cc1cccc2cc(C#N)c(N3CCCC3)nc12,-7.68% (inactive)
15,Cc1nc(-c2ccccc2)sc1-c1nc(-c2ccccc2)ncc1S(=O)(=O)c1ccccc1,30% (active)
16,COc1cc2c(cc1OC)CC1(CCCCC1)N=C2,0.25% (inactive)
17,CCc1nnc(NS(=O)(=O)c2ccc(N=Cc3c(C)[nH]n(-c4ccc(C)cc4)c3=O)cc2)s1,12.6% (inactive)
18,CN(C)S(=O)(=O)c1cccc(NC(=S)NCc2ccc3c(c2)OCO3)c1,4.42% (inactive)
19,Cc1ccccc1-c1n[nH]c(=S)n1/N=C/c1ccc(-c2ccccc2Br)o1,40.9% (active)
20,O=C1c2cccc(OCC(=O)N3N=C(c4cccs4)CC3c3ccc(F)cc3)c2CCN1Cc1ccccc1 (stereo not given),0.84% (inactive)
